Results: PubChem BioAssay (EPA / NIEHS)
Results filed as inconclusive are left out. Activity calls are given as the source filed them. Rule for the calls, unless noted: active = hit-call score of the fitted dose curve at least 0.9, where 1 is the maximum; inconclusive = response in the unintended direction; inactive = score below 0.9.

Key:
[1] = TOX21_PR_LUC_Followup_Agonist_viability: Viability Assessment in the Tox21 HEK293 Progesterone Receptor (PR) Agonism Luciferase Follow-Up Assay (AID 2283941);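 note: loss of signal means cytotoxicity so actives lower viability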
In short: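 Cytotoxicity counter-readout in the PR-A luciferase reporter line HEK293, with 16 h compound exposure at 37C after cells were cultured in charcoal-stripped serum. Cellular ATP quantified by CellTiter-Glo luminescence.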

[2] = biological target: Thyroid hormone receptor alpha (Rattus norvegicus) + Thyroid hormone receptor beta (Rattus norvegicus) (UniProt P18113+P63059); experiment: TOX21_TR_LUC_GH3_Antagonist_Followup: Tox21 GH3 Thyroid Hormone Receptor Antagonism Luciferase Follow-Up Assay (AID 2283942)
In short: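 Loss of T3-driven (1.0 nM final) reporter activity in GH3 cells was read by ONE-Glo luminescence after 24 h incubation at 37C; 15-point compound series spanned 92 uM to 5nM final, 1,500 cells/well.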

[3] = TOX21_TRB_BLA_Antagonist_Followup_viability: Viability Assessment in the Tox21 Thyroid Hormone Receptor beta Antagonism Beta-lactamase (BLA) Follow-Up Assay (AID 2283961)
In short: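 ATP-based CellTiter-Glo luminescence (30 min, room temperature) run in the same wells as the TRβ-bla readout. Cells: GeneBLAzer HEK293T expressing GAL4-TRβ LBD, exposed 18 h at 37C to compounds at 11 concentrations in triplicate, stripped-serum medium.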

[4] = biological target: THRB (gene 7068) (UniProt P10828); experiment: TOX21_TRB_COA_Antagonist_Followup_ratio: Tox21 Thyroid Hormone Receptor beta Antagonism through Coactivator Recruitment Follow-Up Assay, Ratio (AID 2283967)
In short: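 Coactivator recruitment to the GST-tagged TRb ligand-binding domain (5.0 nM) was read as the 520/495 nm TR-FRET ratio, using 200 nM fluorescein SRC-2 peptide and 2 nM terbium anti-GST. Scaled between DMSO and T3 wells; loss of signal fitted.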

[5] = biological target: THRA (gene 7067) (UniProt P10827); experiment: TOX21_TRA_COA_Agonist_Followup_ratio: Tox21 Thyroid Hormone Receptor alpha Agonism through Coactivator Recruitment Follow-Up Assay, Ratio (AID 2283948; active = hit-call score of the fitted dose curve at least 0.9, where 1 is the maximum; inactive = score below 0.9)
In short: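 Cell-free TR-FRET coactivator recruitment: GST-tagged TRα LBD (2.5 nM) with 0.10% BSA was incubated with compound, then fluorescein-SRC-2 peptide (200 nM) and Tb-anti-GST antibody (2 nM) added. 520:495 nm ratio normalized to DMSO (0%) and T3 (100%).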

[6] = biological target: THRB (gene 7068) (UniProt P10828); experiment: TOX21_TRB_COA_Agonist_Followup_ratio: Tox21 Thyroid Hormone Receptor beta Agonism through Coactivator Recruitment Follow-Up Assay, Ratio (AID 2283963; active = hit-call score of the fitted dose curve at least 0.9, where 1 is the maximum; inactive = score below 0.9)
In short: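 Agonism is measured as coactivator recruitment in a purified-protein TR-FRET format, using GST-TRβ LBD at 5.0 nM, fluorescein-SRC-2 peptide at 200 nM and Tb-labeled anti-GST antibody at 2 nM. Values are 520:495 nm ratios relative to DMSO (0%) and T3 (100%).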

[7] = biological target: Retinoic acid receptor RXR-alpha (Homo sapiens) (UniProt P19793); experiment: TOX21_TR_RXR_BLA_Agonist_Followup_ratio: Tox21 Thyroid Hormone Receptor beta Retinoid X Receptor alpha (RXRa) Agonism Beta-lactamase (BLA) Follow-Up Assay, Ratio (AID 2283968)
In short: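 Agonist mode: compounds given to RXRa-bla HEK293T cells at 11 concentrations, triplicate, 16 h at 37C/5% CO2. Readout is the 460:530 nm blue/green ratio after 2 h substrate loading at room temperature; DMSO baseline, 9-cis retinoic acid control.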

[8] = TOX21_TR_RXR_BLA_Agonist_Followup_viability: Viability Assessment in the Tox21 Thyroid Hormone Receptor beta Retinoid X Receptor alpha (RXRa) Agonism Beta-lactamase (BLA) Follow-Up Assay (AID 2283970)
In short: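 CellTiter-Glo ATP luciferase read-out of cell viability, multiplexed with the beta-lactamase reporter run. RXRa-bla HEK293T cells in charcoal-stripped serum medium were exposed 16 h at 37C; data fitted both directions relative to DMSO.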

[9] = biological target: THRA (gene 7067) (UniProt P10827); experiment: TOX21_TRA_COA_Antagonist_Followup_ratio: Tox21 Thyroid Hormone Receptor alpha Antagonism through Coactivator Recruitment Follow-Up Assay, Ratio (AID 2283953)
In short: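 GST-TRα LBD 2.5 nM, BSA 0.10%, + cpd; then FITC-SRC-2 peptide 200 nM + Tb-anti-GST Ab 2 nM. TR-FRET ratio 520/495 nm. Norm: DMSO = 0%, T3 = 100%.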

[10] = biological target: THRB (gene 7068) (UniProt P10828); experiment: TOX21_TRB_BLA_Antagonist_Followup_ratio: Tox21 Thyroid Hormone Receptor beta Antagonism Beta-lactamase (BLA) Follow-Up Assay, Ratio (AID 2283958)
In short: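 Beta-lactamase reporter ratio (460/530 nm, CCF4-AM substrate, 2 h room temperature) was read in TRb-bla HEK293T cells after 18 h compound treatment (11 concentrations, triplicate) at 37C in 2% charcoal-stripped FBS medium. Loss of signal fitted against DMSO.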

Measured: outcome

Chain of THRA (gene 7067) (P10827 whole entry, looked up, the tested form may be a part): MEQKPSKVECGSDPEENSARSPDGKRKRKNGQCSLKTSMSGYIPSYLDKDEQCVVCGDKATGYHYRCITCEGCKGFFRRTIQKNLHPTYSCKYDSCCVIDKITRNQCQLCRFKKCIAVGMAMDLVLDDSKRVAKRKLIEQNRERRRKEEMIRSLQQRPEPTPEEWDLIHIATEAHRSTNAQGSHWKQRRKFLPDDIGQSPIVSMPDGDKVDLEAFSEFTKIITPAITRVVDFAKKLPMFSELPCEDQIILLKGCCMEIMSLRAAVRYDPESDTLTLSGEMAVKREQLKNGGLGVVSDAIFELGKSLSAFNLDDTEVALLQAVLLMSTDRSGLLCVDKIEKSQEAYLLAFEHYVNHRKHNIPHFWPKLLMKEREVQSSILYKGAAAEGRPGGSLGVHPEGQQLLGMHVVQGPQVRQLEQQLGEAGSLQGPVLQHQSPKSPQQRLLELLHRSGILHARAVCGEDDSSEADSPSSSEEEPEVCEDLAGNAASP
Chain of THRB (gene 7068) (P10828 whole entry, looked up, the tested form may be a part): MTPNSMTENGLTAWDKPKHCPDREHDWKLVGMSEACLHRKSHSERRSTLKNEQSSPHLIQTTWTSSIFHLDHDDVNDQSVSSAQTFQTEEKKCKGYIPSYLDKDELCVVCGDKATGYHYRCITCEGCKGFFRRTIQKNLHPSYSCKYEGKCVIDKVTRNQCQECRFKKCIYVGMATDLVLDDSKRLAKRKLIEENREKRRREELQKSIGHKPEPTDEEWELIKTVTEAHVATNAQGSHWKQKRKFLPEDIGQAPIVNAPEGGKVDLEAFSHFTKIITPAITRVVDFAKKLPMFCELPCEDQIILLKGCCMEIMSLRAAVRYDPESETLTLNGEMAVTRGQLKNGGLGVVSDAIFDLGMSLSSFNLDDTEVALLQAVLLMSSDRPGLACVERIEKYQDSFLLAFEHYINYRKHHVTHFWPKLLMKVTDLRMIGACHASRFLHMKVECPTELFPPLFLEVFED
Chain of Retinoic acid receptor RXR-alpha (Homo sapiens) (P19793 whole entry, looked up): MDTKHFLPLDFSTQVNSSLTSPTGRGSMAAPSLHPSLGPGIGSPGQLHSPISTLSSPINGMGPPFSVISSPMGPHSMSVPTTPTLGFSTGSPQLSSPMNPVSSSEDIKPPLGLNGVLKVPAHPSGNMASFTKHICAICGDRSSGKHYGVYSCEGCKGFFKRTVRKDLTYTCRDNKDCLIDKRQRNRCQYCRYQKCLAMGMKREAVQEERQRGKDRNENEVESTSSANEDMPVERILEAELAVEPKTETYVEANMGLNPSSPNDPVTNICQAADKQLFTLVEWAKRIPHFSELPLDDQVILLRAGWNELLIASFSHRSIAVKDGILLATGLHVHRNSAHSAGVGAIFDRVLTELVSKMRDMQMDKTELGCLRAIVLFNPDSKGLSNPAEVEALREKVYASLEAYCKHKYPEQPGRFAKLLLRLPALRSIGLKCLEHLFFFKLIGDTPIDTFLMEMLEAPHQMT

C[C@]12CC[C@@H]3c4ccc(O)cc4C[C@@H](CCCCCCCCCS(=O)CCCC(F)(F)C(F)(F)F)[C@H]3[C@@H]1CC[C@@H]2O (stereo partly specified)
inactive: [1] | [2] | [3] | [4]

CCNc1nc(N)nc(Cl)n1
inactive: [5] | [6] | [7] | [8]

CC(=O)[C@H]1CC[C@H]2[C@@H]3CCC4=CC(=O)CC[C@]4(C)[C@H]3CC[C@]12C
inactive: [2] | [9] | [10] | [3] | [4]

O=C(c1ccc(O)cc1O)c1ccc(O)cc1O
inactive: [1]

CC(C)CCCCCCc1ccc(O)cc1
inactive: [1]

COC(=O)c1ccc(I)cc1S(=O)(=O)NC(=O)Nc1nc(C)nc(OC)n1
inactive: [5] | [6] | [7] | [8]

CCCN(CCC)C(=O)SCC
inactive: [5] | [6] | [7]

C[C@]12C[C@H](O)[C@H]3[C@@H](CCC4=CC(=O)CC[C@@]43C)[C@@H]1CC[C@@H]2C(=O)CO
inactive: [1] | [9] | [10] | [3]
